Reference: PubChem BioAssay (NCATS)
Results filed as inconclusive are left out. Active and inactive are the calls of the source. Unless noted, calls come from the whole dose curve; as a rule, active = well fitted curve in either direction with a large enough effect (not every such curve was filed as active); inconclusive = small, poorly fitted or top-dose-only effect, or another doubt; inactive = flat fitted curve, though single readings scatter.

Assays:
[1] = molecular target: Lysosomal acid glucosylceramidase (Homo sapiens) (UniProt P04062); experiment: Glucocerebrosidase-p2 (AID 348; in the data active = potency below about 10 µM; note: potency is the fitted concentration of half-maximal effect); conditions: purified GBA, blue fluorogenic substrate, 40 min
Procedure, shortened: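 Compounds titrated from 0.6 nM upwards against 0.2 nM enzyme in pH 5.9 citric acid/KH2PO4, taurocholate, tween-20; blue fluorogenic substrate 80 uM, 40 min room temperature, stopped and read Ex 365/Em 440 for AC50.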

[2] = AP1 Signaling Pathway (AID 357); conditions: ME-180 AP-1-bla reporter, EGF-induced, beta-lactamase ratio, 5 h; at 7.69 µM (top of the series) unless noted; note: % is set by controls: 0 for no effect and ±100 for the full control effect
Procedure, shortened: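 ME-180 cells with beta-lactamase reporter under AP-1 response element, stimulated with EC50 EGF; compounds tested in titration series, 5 h at 37 °C. CCF4 substrate added 2.5 h at room temperature; 460/530 nm emission ratio gave %activity and AC50.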

[3] = NFAT Signaling Pathway (AID 444); conditions: Jurkat NFAT-bla M1, carbachol, beta-lactamase ratio, 5 h; at 7.69 µM (top of the series) unless noted;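 note: carbachol stimulus at about its EC50 of 1 µM final; % is set by controls: 0 for no effect and ±100 for the full control effect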
Procedure, shortened: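 Jurkat cells with NFAT-driven β-lactamase reporter and co-expressed M1 receptor, stimulated with carbachol (final 1 uM, ~EC50), compound titration, 5 h at 37 °C. CCF4 loaded 1 h at RT; 460/530 nm ratio gave %activity and AC50.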

[4] = Stat Signaling Pathway (AID 446); conditions: ME-180 SIE beta-lactamase reporter, IL-6 stimulated, 5 h; at 7.69 µM (top of the series) unless noted;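 note: ME-180 cervical cancer cells given 40 pM IL-6 alongside compound; SIE-controlled beta-lactamase reporter measured as 460/530 nm FRET emission ratio; % is set by controls: 0 for no effect and ±100 for the full control effect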
Procedure, shortened: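 IL-6/STAT signaling read in ME-180 cells via an SIE beta-lactamase reporter. Stimulus was 40 pM IL-6 (its AC50) for 5 hrs, so both activation and inhibition register.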

[5] = molecular target: Glucocorticoid receptor (Homo sapiens) (UniProt P04150); experiment: GR-GFP Redistribution (AID 450;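 active = compounds whose dose series gives a full or clear partial fitted curve of increased nuclear translocation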; note: potency is the fitted concentration of half-maximal effect); conditions: U2OS GR-GFP nuclear translocation, laser cytometry, 2 h
[6] = molecular target: Glucocorticoid receptor (Homo sapiens) (UniProt P04150); experiment: GR-EFC Redistribution (AID 451; calls by dose curve; note: potency is the fitted concentration of half-maximal effect); conditions: CHO-K1 GR-EFC translocation, beta-gal luminescence, 2 h
Procedure, shortened: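 CHO-K1 cells expressing nuclear EA and GR-ED fragments of b-gal; compounds titrated up to 46 uM final, 2 h at 37 C. GR nuclear translocation read as complemented b-gal luminescence after 1 h RT detection.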

[7] = molecular target: Mitogen-activated protein kinase 10 (Mus musculus) (UniProt Q61831); experiment: JNK3 AlphaScreen Assay (AID 530); conditions: JNK3 lysate, c-Jun phosphorylation; series mostly up to 57.1 µM;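 note: kinase came from lysate of stimulated human HepG2 cells; signal reports phosphorylation of biotinylated GST-cJun 1-79 at Ser73 with 10 µM ATP; % is set by controls: 0 for no effect and ±100 for the full control effect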
Procedure, shortened: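 qHTS format: compounds tested as titrations against IL-1beta/TNF-alpha-activated HepG2 lysate JNK3 with biotin-GST-cJun substrate and 10 uM ATP at room temperature. Loss of anti-phospho-cJun AlphaScreen signal indicates inhibition.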

[8] = molecular target: 3',5'-cyclic-AMP phosphodiesterase 4B (Homo sapiens) (UniProt Q07343); experiment: qHTS Assay for Inhibitors of PDE-IV (AID 607; active = well fitted activation curve with a large enough effect in the main read-out, with a control signal flat, not every such curve was filed as active; note: % of control where 0% means no effect); conditions: HEK293 ACTOne CNG channel cells, membrane potential fluorescence; series mostly up to 22.9 µM
Procedure, shortened: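 Live HEK293 cells with a modified cyclic nucleotide-gated (CNG) channel report intracellular cAMP via membrane-potential dye fluorescence (ex 535/em 590 nm). Endogenous PDE-IV was targeted. Compounds were tested at up to 22.9 uM final; RO 20-1724 100 uM served as control.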

[9] = qHTS Assay for Identification of Small Molecule Agonists for Hypoxia Response Element Signaling Pathway (AID 914; active = well fitted activation curve with a large enough effect in the signal ratio, with a control signal flat, not every such curve was filed as active; the % refers to the signal ratio; note: potency is the fitted concentration of half-maximal effect); conditions: ME-180 (cervical carcinoma) HRE-bla reporter, beta-lactamase ratio, CoCl2, 17 h; activation: stronger effect = higher value
Procedure, shortened: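 HRE-bla ME-180 assay for agonist-like enhancement of an EC50 CoCl2 stimulus: 17 h at 37 degrees Celsius, CCF4 for 2.5 h, ratiometric 460/530 nm signal converted to %Activity and fitted to AC50.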

[10] = qHTS Assay for Lipid Storage Modulators (AID 1519; calls by dose curve); conditions: Drosophila S3 cells, BODIPY lipid droplet/cell ratio, laser cytometry, cells loaded with oleic acid; for activity change, negative = inhibition: at 57.5 µM (top of the series)
Procedure, shortened: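 Cells seeded at 5,000 per well were treated with compounds over a concentration series and loaded with oleic acid (400 uM, as added). Lipid droplet fluorescence (488 nm excitation, 500-530 nm channel) was read by laser-scanning cytometry and normalized to 20 uM Triacsin C.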

[11] = Primary qHTS for small molecule stabilizers of the endoplasmic reticulum resident proteome: Secreted ER Calcium Modulated Protein (SERCaMP) assay (AID 1508630; active = well fitted curve in the direction sought with a large enough effect; an effect the other way counts as inactive or inconclusive; note: % is set by controls: 0 for no effect and ±100 for the full control effect); conditions: SH-SY5Y GLuc-SERCaMP (Gaussia luciferase released on ER calcium loss) secretion, thapsigargin, luminescence; series mostly up to 38.4 µM
Procedure, shortened: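 GLuc-SERCaMP-expressing SH-SY5Y cells, pretreated 16 h with compound, are challenged with thapsigargin to empty ER calcium stores; after 4 h, coelenterazine is added directly to the medium and luminescence is imaged.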

[12] = molecular target: Cytochrome P450 1A2 (Homo sapiens) (UniProt P05177); experiment: p450-cyp1a2 (AID 410; calls by dose curve; note: potency is the fitted concentration of half-maximal effect); conditions: recombinant CYP1A2, luciferin-ME demethylation, luminescence; series mostly up to 57 µM
Procedure, shortened: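 Inhibition was calculated relative to 57 uM furafylline (full inhibition). The reaction used human CYP1A2 at 20nM with Luciferin-ME at its Km, 100uM, driven by an NADPH-regenerating system for 60 min at room temperature.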

[13] = molecular target: Cytochrome P450 3A4 (Homo sapiens) (UniProt P08684); experiment: qHTS Assay for Inhibitors and Substrates of Cytochrome P450 3A4 (AID 884; active = well fitted curve in the direction sought with a large enough effect; an effect the other way counts as inactive or inconclusive; note: nearly all actives have a fitted effect of over 50% in size; note: potency is the fitted concentration of half-maximal effect); conditions: recombinant CYP3A4, Luciferin-PPXE luminescence; series mostly up to 57.1 µM
Procedure, shortened: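 20 nM human CYP3A4 with 25 uM Luciferin-PPXE (at KM) in 200 mM KPO4, preincubated 10 min with compound; NADPH regeneration started a 60 min RT reaction. Luciferin detected by luminescence, normalized to 57 uM ketoconazole as full inhibition.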

[14] = molecular target: Cytochrome P450 3A4 (Homo sapiens) (UniProt P08684); experiment: qHTS Assay for Activators of Cytochrome P450 3A4 (AID 885; active = well fitted curve in the direction sought with a large enough effect; an effect the other way counts as inactive or inconclusive; note: nearly all actives have a fitted effect of over 65% in size; note: potency is the fitted concentration of half-maximal effect); conditions: recombinant CYP3A4, Luciferin-PPXE luminescence, 60 min; series mostly up to 57.1 µM
Procedure, shortened: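 Quantitative HTS format: compounds preincubated with 20nM human CYP3A4 and Luciferin-PPXE substrate at KM, reaction started by NADPH regeneration, stopped after 60 min, luciferase luminescence read 20 min later.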

[15] = molecular target: Cytochrome P450 2C19 (Homo sapiens) (UniProt P33261); experiment: qHTS Assay for Inhibitors and Substrates of Cytochrome P450 2C19 (AID 899; active = well fitted curve in the direction sought with a large enough effect; an effect the other way counts as inactive or inconclusive; note: potency is the fitted concentration of half-maximal effect; nearly all actives have a fitted effect of over 60% in size); conditions: recombinant CYP2C19, luciferin-H EGE luminescence; series mostly up to 57.1 µM
Procedure, shortened: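 Signal comes from luciferase acting on luciferin released by CYP2C19-mediated hydroxylation of Luciferin-H EGE, 10uM (KM). Assay mix: 5nM enzyme, 50mM KPO4; 60 min at 37C with NADPH regeneration. Data normalized against 57uM ketoconazole.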

[16] = Confirmation and Secondary Assay for Modulators of Hemoglobin Beta Chain Splicing at IVS2 654 locus (AID 910; active = well fitted curve in the direction sought with a large enough effect; an effect the other way counts as inactive or inconclusive;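 note: HeLa cells stably carrying EGFP split by mutant beta-globin IVS2-654 intron; % of control where 0% means no effect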); conditions: HeLa EGFP-654 splicing reporter, GFP fluorescence, 48 h; series mostly up to 38.3 µM
Procedure, shortened: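 HeLa cells stably expressing EGFP interrupted by β-globin IVS2-654 intron, seeded overnight in Opti-MEM/2% FCS, then treated 2 days at 37 °C. Restored splicing read as total peak GFP intensity per well by laser scanning cytometry (488 nm excitation, 500–520 nm emission); 500 nM antisense PNA as control.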

[17] = Confirmation and Secondary Assay for Modulators of Hemoglobin Beta Chain Splicing at IVS2 705 locus (AID 930; active = well fitted curve in the direction sought with a large enough effect; an effect the other way counts as inactive or inconclusive;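 note: HeLa cells stably expressing the EGFP-705 splicing reporter; GFP fluorescence per well restored by corrected splicing of the IVS2-705 intron in EGFP; % of control where 0% means no effect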); conditions: HeLa EGFP-705 splicing reporter, GFP fluorescence, 48 h; series mostly up to 38.3 µM
Procedure, shortened: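 HeLa IVS2-705 EGFP reporter cells, 500/well, compound 2 d at 37C; correct splicing yields fluorescent EGFP. Control: 500 nM antisense PNA. Read-out: total peak GFP intensity.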

[18] = measured here: cell count channel max response
[19] = measured here: lipid channel max response

Chain of Cytochrome P450 3A4 (Homo sapiens) (P08684 whole entry, looked up): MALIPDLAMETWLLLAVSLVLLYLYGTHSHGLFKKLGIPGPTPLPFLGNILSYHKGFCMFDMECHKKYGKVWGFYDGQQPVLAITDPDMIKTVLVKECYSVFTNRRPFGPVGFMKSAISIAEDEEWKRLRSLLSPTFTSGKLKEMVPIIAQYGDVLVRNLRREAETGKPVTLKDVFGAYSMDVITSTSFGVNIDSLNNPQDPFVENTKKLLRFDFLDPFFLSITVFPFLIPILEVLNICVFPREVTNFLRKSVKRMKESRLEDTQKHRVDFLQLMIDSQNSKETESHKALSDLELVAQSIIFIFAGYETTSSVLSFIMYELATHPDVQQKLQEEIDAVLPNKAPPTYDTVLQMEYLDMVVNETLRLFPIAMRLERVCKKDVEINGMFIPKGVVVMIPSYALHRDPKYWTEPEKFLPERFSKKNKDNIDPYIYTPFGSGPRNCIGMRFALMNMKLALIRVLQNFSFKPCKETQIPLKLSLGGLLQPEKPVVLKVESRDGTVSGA
Chain of Lysosomal acid glucosylceramidase (Homo sapiens) (P04062 whole entry, looked up): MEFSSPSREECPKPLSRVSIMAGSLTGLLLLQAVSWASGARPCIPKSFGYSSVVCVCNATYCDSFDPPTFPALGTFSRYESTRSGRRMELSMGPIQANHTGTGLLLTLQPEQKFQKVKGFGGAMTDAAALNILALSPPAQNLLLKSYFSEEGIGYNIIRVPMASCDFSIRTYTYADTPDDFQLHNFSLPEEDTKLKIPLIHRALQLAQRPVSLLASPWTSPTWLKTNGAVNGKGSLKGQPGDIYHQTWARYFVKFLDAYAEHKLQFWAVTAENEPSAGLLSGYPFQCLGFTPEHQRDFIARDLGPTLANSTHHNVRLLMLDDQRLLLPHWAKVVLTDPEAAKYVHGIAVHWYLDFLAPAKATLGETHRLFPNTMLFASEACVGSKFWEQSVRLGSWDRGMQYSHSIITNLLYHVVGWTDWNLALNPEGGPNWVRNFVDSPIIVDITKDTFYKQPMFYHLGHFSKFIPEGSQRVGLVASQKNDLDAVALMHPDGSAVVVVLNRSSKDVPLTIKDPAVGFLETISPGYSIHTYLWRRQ
Chain of 3',5'-cyclic-AMP phosphodiesterase 4B (Homo sapiens) (Q07343 whole entry, looked up): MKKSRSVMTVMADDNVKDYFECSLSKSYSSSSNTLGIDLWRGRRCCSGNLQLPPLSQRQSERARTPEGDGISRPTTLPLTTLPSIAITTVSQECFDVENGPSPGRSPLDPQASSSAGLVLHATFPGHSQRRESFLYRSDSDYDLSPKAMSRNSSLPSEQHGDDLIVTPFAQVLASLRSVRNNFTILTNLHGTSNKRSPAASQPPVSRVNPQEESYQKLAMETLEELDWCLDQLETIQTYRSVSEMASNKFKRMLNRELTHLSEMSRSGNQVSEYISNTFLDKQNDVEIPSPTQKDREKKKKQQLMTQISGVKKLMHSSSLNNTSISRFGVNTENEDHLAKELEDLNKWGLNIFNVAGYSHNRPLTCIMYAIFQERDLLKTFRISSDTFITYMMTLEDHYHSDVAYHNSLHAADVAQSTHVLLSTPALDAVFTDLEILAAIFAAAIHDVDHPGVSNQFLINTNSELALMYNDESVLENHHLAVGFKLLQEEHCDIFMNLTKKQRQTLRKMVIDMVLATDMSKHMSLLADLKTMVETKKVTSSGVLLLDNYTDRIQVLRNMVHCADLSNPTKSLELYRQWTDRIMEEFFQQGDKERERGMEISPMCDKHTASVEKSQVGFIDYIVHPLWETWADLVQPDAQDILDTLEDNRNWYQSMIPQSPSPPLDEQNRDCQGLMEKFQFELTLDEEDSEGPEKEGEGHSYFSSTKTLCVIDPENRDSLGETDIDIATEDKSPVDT
Chain of Glucocorticoid receptor (Homo sapiens) (P04150 whole entry, looked up, the tested form may be a part): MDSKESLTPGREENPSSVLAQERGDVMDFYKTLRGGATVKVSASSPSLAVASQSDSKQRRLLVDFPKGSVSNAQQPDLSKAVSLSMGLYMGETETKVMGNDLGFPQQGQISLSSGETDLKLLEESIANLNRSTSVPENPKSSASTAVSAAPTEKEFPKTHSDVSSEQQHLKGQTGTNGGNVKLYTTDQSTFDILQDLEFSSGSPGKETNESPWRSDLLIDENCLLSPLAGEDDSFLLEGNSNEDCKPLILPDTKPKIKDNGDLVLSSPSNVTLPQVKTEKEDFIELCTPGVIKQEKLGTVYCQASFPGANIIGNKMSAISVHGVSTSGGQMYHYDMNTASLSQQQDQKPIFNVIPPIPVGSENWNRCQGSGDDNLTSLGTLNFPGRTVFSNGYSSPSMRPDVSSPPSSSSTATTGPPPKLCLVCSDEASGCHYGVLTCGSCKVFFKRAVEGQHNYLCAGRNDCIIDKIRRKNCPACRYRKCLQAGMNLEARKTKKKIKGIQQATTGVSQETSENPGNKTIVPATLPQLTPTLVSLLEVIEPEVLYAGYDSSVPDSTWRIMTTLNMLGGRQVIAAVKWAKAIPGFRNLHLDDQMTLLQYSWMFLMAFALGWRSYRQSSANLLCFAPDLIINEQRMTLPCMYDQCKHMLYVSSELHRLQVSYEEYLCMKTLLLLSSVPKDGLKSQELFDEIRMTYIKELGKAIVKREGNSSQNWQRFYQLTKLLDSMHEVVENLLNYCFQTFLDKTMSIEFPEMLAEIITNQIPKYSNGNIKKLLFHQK
Chain of Cytochrome P450 2C19 (Homo sapiens) (P33261 whole entry, looked up): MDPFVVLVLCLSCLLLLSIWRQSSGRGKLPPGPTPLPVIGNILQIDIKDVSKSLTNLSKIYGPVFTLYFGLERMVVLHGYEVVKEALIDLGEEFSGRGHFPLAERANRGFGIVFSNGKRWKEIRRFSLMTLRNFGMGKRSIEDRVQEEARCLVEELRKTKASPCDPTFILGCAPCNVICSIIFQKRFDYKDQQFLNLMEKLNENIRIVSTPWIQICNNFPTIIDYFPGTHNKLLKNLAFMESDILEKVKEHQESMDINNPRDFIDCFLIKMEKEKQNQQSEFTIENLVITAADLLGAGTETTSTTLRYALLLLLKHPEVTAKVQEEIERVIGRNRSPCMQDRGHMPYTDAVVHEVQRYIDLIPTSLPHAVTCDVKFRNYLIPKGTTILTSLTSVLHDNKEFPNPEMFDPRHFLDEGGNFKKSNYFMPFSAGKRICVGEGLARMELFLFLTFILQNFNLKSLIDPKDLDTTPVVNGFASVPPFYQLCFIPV
Chain of Cytochrome P450 1A2 (Homo sapiens) (P05177 whole entry, looked up): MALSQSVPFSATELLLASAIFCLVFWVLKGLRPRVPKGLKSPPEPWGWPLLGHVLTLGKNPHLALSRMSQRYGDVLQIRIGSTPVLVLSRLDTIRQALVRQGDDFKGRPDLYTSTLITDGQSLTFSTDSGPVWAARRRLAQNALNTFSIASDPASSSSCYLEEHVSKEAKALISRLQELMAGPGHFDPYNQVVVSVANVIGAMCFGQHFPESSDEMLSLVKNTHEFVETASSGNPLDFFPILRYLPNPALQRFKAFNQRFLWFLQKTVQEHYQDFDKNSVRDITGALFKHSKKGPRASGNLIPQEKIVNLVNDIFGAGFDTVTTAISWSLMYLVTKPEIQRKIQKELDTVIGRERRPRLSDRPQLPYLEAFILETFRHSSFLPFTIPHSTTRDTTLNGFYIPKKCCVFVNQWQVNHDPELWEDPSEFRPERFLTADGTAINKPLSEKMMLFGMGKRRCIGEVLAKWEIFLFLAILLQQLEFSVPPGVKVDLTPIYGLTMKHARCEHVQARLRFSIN

COc1ccc(-c2nc3cnc(Oc4ccccc4)nc3n(Cc3cccs3)c2=O)cc1
27.6%: max response [10, 18]
active: Potency [9] 2.51 µM
28.4%: max response [10, 19]
inactive: Potency [1] > 11.4 µM | activity change, negative = inhibition [2] 0.136% | activity change, negative = inhibition [3] -1.73% | activity, negative = inhibition [4] 16.1% | Potency [5] > 9.22 µM | Potency [6] > 46 µM | Potency [7] | Potency [8] | activity change, negative = inhibition [10] -0.637% | outcome [11]

c1ccc(-c2cccc(N3CCCC4(CCNCC4)C3)c2)cc1
inactive: Potency [1] > 11.4 µM | activity change, negative = inhibition [2] 11.2% | activity change, negative = inhibition [3] -11% | activity, negative = inhibition [4] 8.57% | Potency [6] > 46 µM | Potency [7] | Potency [8] | activity change, negative = inhibition [10] 2.43% | outcome [11]
-2.04%: max response [10, 18]
1.36%: max response [10, 19]

O=C(c1cccc(F)c1)N1CCC2(CCN(Cc3nccs3)CC2)CC1
20.4%: max response [10, 19]
inactive: Potency [1] > 11.4 µM | activity change, negative = inhibition [2] -8.17% | Potency [6] > 46 µM | Potency [13] | activity change, negative = inhibition [10] 6.34% | outcome [11]
8.7%: max response [10, 18]
active: Potency [12] 1.58 µM | Potency [14] 15.8 µM | Potency [15] 1.58 µM

CC(C)NC(=O)N1CC[C@@]2(CCCN(C(=O)c3cnccn3)C2)C1
5.89%: max response [10, 19]
inactive: Potency [1] > 11.4 µM | activity change, negative = inhibition [2] 7.64% | activity change, negative = inhibition [3] 11.4% | activity, negative = inhibition [4] 4.04% | Potency [6] > 46 µM | Potency [7] | Potency [8] | activity change, negative = inhibition [10] 3.99% | outcome [11]
-1.16%: max response [10, 18]

COc1ccc(-n2c(=O)cnc3cnc(Nc4ccccc4)nc32)cc1
8.28%: max response [10, 18]
18.1%: max response [10, 19]
inactive: Potency [1] > 11.4 µM | activity change, negative = inhibition [2] -13.4% | activity change, negative = inhibition [3] 5.4% | activity, negative = inhibition [4] -1.48% | Potency [5] > 9.22 µM | Potency [6] > 46 µM | Potency [7] | activity change, negative = inhibition [10] 7.14% | outcome [11]

Cc1ccccc1-c1nc(NCCN2CCOCC2)c2ccccc2n1
17.4%: max response [10, 18]
26.1%: max response [10, 19]
inactive: Potency [1] > 11.4 µM | activity change, negative = inhibition [2] -10.8% | activity change, negative = inhibition [3] -9.08% | activity, negative = inhibition [4] -0.303% | Potency [5] > 46 µM | Potency [6] > 46 µM | Potency [7] | Potency [8] | Potency [16] | outcome [17] | activity change, negative = inhibition [10] 8.15% | outcome [11]

COc1ncc2nc(-c3cn(C)c4ccccc34)c(=O)n(Cc3ccc(F)cc3)c2n1
23.9%: max response [10, 19]
18.8%: max response [10, 18]
inactive: Potency [1] > 11.4 µM | activity change, negative = inhibition [2] 10.6% | activity change, negative = inhibition [3] -4.65% | activity, negative = inhibition [4] 20.2% | Potency [5] > 9.22 µM | Potency [6] > 46 µM | Potency [7] | Potency [8] | Potency [14] | activity change, negative = inhibition [10] 3.02% | outcome [11]
active: Potency [13] 6.31 µM
